From PubChem BioAssay AID2751 (The Scripps Research Institute Molecular Screening Center, 2010)
Screen size: about 320,000 compounds; about 2,200 (0.69%) were called active. Rule as the data show it: active = inhibition above about 43%; inactive = the rest. The entries come from a sample that favours actives as a whole.

What follows are compounds tested against Prolyl endopeptidase-like (Homo sapiens) (UniProt Q4J6C6) (assay: human PREPL activity-probe blockers – biochemical, fluorescence polarization, primary screen (AID 2751;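 also: 0% = enzyme with DMSO and 100% = wells lacking enzyme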)). Details: recombinant PREPL, fluorescence polarization activity-based probe; at 5.96 µM; hits give high values.
Prolyl endopeptidase-like (Homo sapiens), sequence (Q4J6C6 whole entry, looked up): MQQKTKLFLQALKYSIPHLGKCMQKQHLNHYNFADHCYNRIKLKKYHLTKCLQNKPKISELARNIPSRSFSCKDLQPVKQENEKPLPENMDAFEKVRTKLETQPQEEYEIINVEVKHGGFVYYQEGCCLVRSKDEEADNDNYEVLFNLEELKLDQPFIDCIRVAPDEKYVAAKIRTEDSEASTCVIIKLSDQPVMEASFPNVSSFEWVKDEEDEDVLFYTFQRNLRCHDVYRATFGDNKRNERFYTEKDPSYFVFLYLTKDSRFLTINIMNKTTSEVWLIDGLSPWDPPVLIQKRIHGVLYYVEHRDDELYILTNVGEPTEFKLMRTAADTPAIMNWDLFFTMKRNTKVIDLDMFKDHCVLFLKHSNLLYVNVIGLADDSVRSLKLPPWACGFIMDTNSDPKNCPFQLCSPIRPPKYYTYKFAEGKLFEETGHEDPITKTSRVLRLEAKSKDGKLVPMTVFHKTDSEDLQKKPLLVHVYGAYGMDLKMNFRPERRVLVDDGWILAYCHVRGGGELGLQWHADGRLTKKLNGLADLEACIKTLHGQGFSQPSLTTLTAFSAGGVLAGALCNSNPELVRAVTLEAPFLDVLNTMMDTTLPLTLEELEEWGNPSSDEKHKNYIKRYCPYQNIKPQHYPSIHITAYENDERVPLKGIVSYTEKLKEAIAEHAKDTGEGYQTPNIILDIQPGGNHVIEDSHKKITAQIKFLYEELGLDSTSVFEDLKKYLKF

| SMILES | inhibition |
| --- | --- |
| CCN(CC)C(=O)c1ccc(NC(=O)c2cc(-n3cnnc3)ccc2Cl)cc1 | 15.1% (inactive) |
| COc1ccccc1N1CCN(C(CNC(=O)Oc2ccccc2)c2cccnc2)CC1 (stereo not given) | 1.24% (inactive) |
| COc1ccc2[nH]c3c(c2c1)CCN[C@H]3C | 48.8% (active) |
| Cc1c(Oc2cc(NN3CCCCC3)c([N+](=O)[O-])cc2[N+](=O)[O-])cccc1[N+](=O)[O-] | 4.76% (inactive) |
| CCOc1ccc(-c2cc(C)[n+](CCN(CC)CC)c(-c3ccc(OCC)cc3)c2)cc1 | 10.9% (inactive) |
| Cc1nc2ccccn2c1P(=S)(N1CCCCC1)N1CCCCC1 | -7.5% (inactive) |
| Cn1c(O)c(C=NCCCC(=O)O)c(=O)n(C)c1=O | -8.04% (inactive) |
| O=C(NCC(c1cccnc1)N1CCN(c2ccccc2)CC1)Oc1ccccc1 (stereo not given) | 46.3% (active) |
| O=C(N/N=C/c1c(O)n(C2CC2)c(=S)[nH]c1=O)c1ccccc1Cl | -3.24% (inactive) |
| O=C(O)C1CSC(c2cccnc2)N1 (stereo not given) | 3.28% (inactive) |
| COc1ccc(C2NCc3ccc4c(c3-n3cccc32)OCO4)cc1OC (stereo not given) | -15.2% (inactive) |
| COC(=O)C(c1ccccc1)N1CCCCCC1 (stereo not given) | 1.34% (inactive) |
| COC(=O)N(c1ccc(OC)cc1)P1(=S)OCCC(C)O1 (stereo not given) | 8.63% (inactive) |
| N[C@@H](Cc1c[nH]c2ccccc12)c1nnc(SCc2c(F)cccc2Cl)o1 | 2.17% (inactive) |
| CCOc1cccc(=NC2CCCCC2)c2c(C)[nH]c(C)c12 | 52.1% (active) |
